Records with an inconclusive call do not appear. Calls of active or inactive are those of the source. Unless noted, calls come from the whole dose curve; as a rule, active = well fitted curve in the direction sought with a large enough effect in the repeat runs; inconclusive = weak or mixed curves; inactive = no such curve, though single readings can be large; an effect the other way counts as inactive or inconclusive.
Assays:
[1] = qHTS assay to identify small molecule antagonists of the retinoid acid receptor (RAR) signaling pathway - cell viability counter screen (AID 1159551); note: nearly all actives have a fitted effect of over 35% in size
Outline: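 Seed C3RL4 cells; next day add compound, then retinol to 1 uM final; incubate 6 h at 37 C; add CellTiter-Glo; read luminescence after 30 min at RT.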

[2] = qHTS assay to identify small molecule agonists of the retinoic acid receptor (RAR) signaling pathway (AID 1159553)
Outline: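 Activation of retinol signaling was monitored via a RARE luciferase reporter in C3RL4 cells. After 6 hr compound treatment at 37 C, detection reagent was added for 30 min at room temperature before luminescence reading.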

[3] = qHTS assay to identify small molecule antagonists of the estrogen related receptor (ERR) signaling pathway from Tox21 library - cell viability counter screen (AID 1224834); note: nearly all actives have a fitted effect of over 30% in size
Outline: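 CellTiter-Fluor fluorescence measured; ERR cells; 17.5 h compound incubation at 37 C; 30 min reagent step.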

[4] = target: Luciferin 4-monooxygenase (Photinus pyralis) (UniProt P08659); test: qHTS assay to identify small molecule inhibitors of firefly luciferase (AID 1224835); note: nearly all actives have a fitted effect of over 25% in size; note: potency is the fitted concentration of half-maximal effect; for activity change, negative = inhibition: series mostly up to about 120 µM
Outline: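 Inhibition of purified Photinus luciferase is measured by luminescence. Substrate levels (D-luciferin, ATP) sit at their KM values. Each compound is tested in a concentration series.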

[5] = qHTS assay to identify small molecule agonists of the constitutive androstane receptor (CAR) signaling pathway - cell viability counter screen (AID 1224836); note: series mostly up to about 92 µM; nearly all actives have a fitted effect of over 45% in size
Outline: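 HepG2 cells stably carrying hCAR and a CYP2B6-2.2kb reporter; 15-concentration compounds plus PK11195 (final 0.75 uM), 23 hr at 37 C/5% CO2. Viability read by CellTiter-Fluor fluorescence.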

[6] = qHTS assay to identify small molecule antagonists of the constitutive androstane receptor (CAR) signaling pathway - cell viability counter screen (AID 1224837); note: series mostly up to about 92 µM; nearly all actives have a fitted effect of over 45% in size
Outline: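 Using CellTiter-Fluor, viability is scored in HepG2 cells stably carrying hCAR and a 2.2kb CYP2B6 reporter after 23 hr compound exposure across 15 concentrations, with CITCO present at 50 nM.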

[7] = target: Nuclear receptor subfamily 1 group I member 3 (Homo sapiens) (UniProt Q14994); test: qHTS assay to identify small molecule antagonists of the constitutive androstane receptor (CAR) signaling pathway (AID 1224838);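 note: HepG2 cells stably expressing hCAR with CYP2B6 luciferase reporter stimulated by CITCO; nearly all actives have a fitted effect of over 40% in size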
Outline: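 Reporter luminescence was quantified after 24 h exposure of hCAR/CYP2B6-2.2kb double-stable HepG2 cells to compounds at 15 concentrations in the presence of 50 nM CITCO final.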

[8] = target: Nuclear receptor subfamily 1 group I member 3 (Homo sapiens) (UniProt Q14994); test: qHTS assay to identify small molecule agonists of the constitutive androstane receptor (CAR) signaling pathway (AID 1224839);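 note: HepG2 cells stably carrying human CAR and a CYP2B6 luciferase reporter; series mostly up to about 92 µM; nearly all actives have a fitted effect of over 15% in size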
Outline: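 HepG2 cells stably co-transfected with hCAR and a CYP2B6-2.2kb luciferase reporter; compounds at 15 concentrations with 0.75 uM PK11195 present. After 24 hr at 37 C, luciferase read by ONE-Glo luminescence.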

[9] = qHTS assay to identify small molecule antagonists of the estrogen related receptor signaling pathway with the pleiotropic PPARgamma coactivator (PGC) from Tox21 10K library - cell viability counter screen (AID 1224840; active = well fitted cell-killing curve with a large enough effect in the repeat runs, not every such curve was filed as active; note: nearly all actives have a fitted effect of over 40% in size)
Outline: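 Here the PGC/ERR cells serve as a cytotoxicity control: they are exposed to compounds for 17.5 hours at 37 C, and live-cell signal is quantified using CellTiter-Fluor fluorescence.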

[10] = qHTS assay to identify small molecule agonists of the estrogen related receptor signaling pathway with the pleiotropic PPARgamma coactivator (PGC) from Tox21 10K library (AID 1224842); note: nearly all actives have a fitted effect of over 15% in size
Outline: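 Luminescence from One-Glo (30 min, room temperature) measured after PGC/ERR cells had 18 h at 37 C with pinned compound (23 nL in DMSO). Cells had been seeded at 2,000 per well and pre-incubated 6 h.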

[11] = qHTS assay to identify small molecule agonists of the hypoxia (HIF-1) signaling pathway - cell viability counter screen (AID 1224844; calls by dose curve; note: nearly all actives have a fitted effect of over 50% in size)
Outline: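 Multiplexed with the HRE beta-lactamase assay, this viability read used CellTiter-Glo luminescence (30 min, RT) on HRE-bla ME-180 cells treated 17 hrs with compounds in 0.5% dialyzed FBS medium.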

[12] = qHTS assay to identify small molecule agonists of H2AX (AID 1224845; active = well fitted activation curve with a large enough effect in the signal ratio in the repeat runs, not every such curve was filed as active; the % refers to the signal ratio; note: potency is the fitted concentration of half-maximal effect)
Outline: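 Phospho-H2AX Ser139 measured by HTRF (ex 320 nm; em 665 and 620 nm) after 24 hr antibody incubation. Compounds, 15 concentrations, 0.76% DMSO, were applied to CHO-K1 cells for 3hr at 37C before lysis.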

[13] = qHTS assay to identify small molecule antagonists of the estrogen related receptor signaling pathway with the pleiotropic PPARgamma coactivator (PGC) from Tox21 10K library (AID 1224841; call rule not given here; note: actives are mostly falling curves and most rising ones were filed inactive; nearly all actives have a fitted effect of over 50% in size; note: potency is the fitted concentration of half-maximal effect; for activity, negative = inhibition: series mostly up to about 92 µM)
Outline: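 Each well held 2,000 PGC/ERR cells, pre-incubated six hours (37 C, 5% CO2). Test substances in DMSO were added by pin tool and left for 18 h at 37 C before luciferase detection by One-Glo.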

[14] = target: Thyrotropin receptor (Homo sapiens) (UniProt P16473); test: qHTS assay to identify small molecule agonists of the thyroid stimulating hormone receptor (TSHR) signaling pathway (AID 1224843; calls by dose curve; note: nearly all actives have a fitted effect of over 45% in size)
Outline: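 Screening of the Tox21 10K collection used HEK293 cells engineered with TSHR at 800 cells per well. After a 30-min room-temperature compound exposure, HTRF cAMP reagents were added and fluorescence recorded 1 h later.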

[15] = qHTS assay to identify small molecule antagonists of the retinoic acid receptor (RAR) signaling pathway (AID 1159552; note: nearly all actives have a fitted effect of over 50% in size)
Outline: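 Retinol signaling pathway inhibitors screened in C3RL4 RARE-luciferase reporter cells seeded overnight at 37 C, then compounds added with 1 uM (final) retinol as pathway substrate. After 6 hr at 37 C, luciferase luminescence read after 30 min at room temperature.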

[16] = qHTS assay to identify small molecule antagonists of the estrogen related receptor (ERR) signaling pathway - cell viability counter screen (AID 1224818);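 note: series mostly up to about 46 µM; viability measured after 17.5 h of compound exposure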
Outline: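 In the same ERR cell assay, compound-treated wells (17.5 h, 37 C) were multiplexed with a fluorogenic viability reagent, CellTiter-Fluor, read after 30 min to flag cytotoxic substances.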

[17] = qHTS assay to identify small molecule antagonists of the estrogen related receptor (ERR) signaling pathway (AID 1224819;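 note: luminescence from an ERR-driven luciferase reporter measured with One-Glo reagent; series mostly up to about 46 µM; nearly all actives have a fitted effect of over 50% in size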)
Outline: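 qHTS in ERR cells, 2,000/well, 1536 format. Cpd (DMSO) added after 6 h settle, 18 h 37 C. One-Glo luminescence, 30 min RT.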

[18] = qHTS assay to identify small molecule agonists of the estrogen related receptor (ERR) signaling pathway (AID 1224820)
Outline: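 Cells: ERR line from NTP, 2,000/well. Pre-incubation 6 h, 37 C/5% CO2. Compound (DMSO) pin transfer, 18 h 37 C. One-Glo, 30 min RT, luminescence.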

[19] = tested on: estrogen-related receptor alpha (ERRalpha) with PGC-1alpha coactivator, human; test: qHTS assay to identify small molecule antagonists of the estrogen related receptor signaling pathway with the pleiotropic PPARgamma coactivator (PGC) (AID 1224821; calls by dose curve)
Outline: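 Luminescent read-out (One-Glo, 30 min at room temperature) following 18 h treatment of PGC/ERR cells at 37 C with compounds delivered in DMSO. Cells had settled 6 h at 37 C/5% CO2 before dosing.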

[20] = qHTS assay to identify small molecule agonists of the estrogen related receptor signaling pathway with the pleiotropic PPARgamma coactivator (PGC) (AID 1224823)
Outline: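 Steps: plate PGC/ERR cells at 2,000 cells/well; incubate 6 h, 37 C/5% CO2; pin-transfer compounds (DMSO); incubate 18 h, 37 C; add One-Glo; 30 min RT; read luminescence.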
% is set by controls: 0 for no effect and ±100 for the full control effect.

Sequence of Luciferin 4-monooxygenase (Photinus pyralis) (P08659 whole entry, looked up): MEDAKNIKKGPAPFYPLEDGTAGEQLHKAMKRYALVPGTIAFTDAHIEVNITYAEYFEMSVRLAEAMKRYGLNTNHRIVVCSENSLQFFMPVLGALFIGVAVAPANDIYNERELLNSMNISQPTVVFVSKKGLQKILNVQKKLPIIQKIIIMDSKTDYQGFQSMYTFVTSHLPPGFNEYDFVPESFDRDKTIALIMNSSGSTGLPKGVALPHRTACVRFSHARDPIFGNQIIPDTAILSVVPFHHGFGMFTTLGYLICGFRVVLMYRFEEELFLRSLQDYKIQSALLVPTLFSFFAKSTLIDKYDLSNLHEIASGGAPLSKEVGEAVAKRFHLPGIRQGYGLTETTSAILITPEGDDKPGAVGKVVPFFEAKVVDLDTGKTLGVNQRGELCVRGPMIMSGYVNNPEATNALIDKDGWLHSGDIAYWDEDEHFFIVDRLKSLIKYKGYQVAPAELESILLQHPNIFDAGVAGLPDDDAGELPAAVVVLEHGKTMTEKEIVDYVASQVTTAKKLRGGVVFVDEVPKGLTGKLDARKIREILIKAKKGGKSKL
Sequence of Thyrotropin receptor (Homo sapiens) (P16473 whole entry, looked up): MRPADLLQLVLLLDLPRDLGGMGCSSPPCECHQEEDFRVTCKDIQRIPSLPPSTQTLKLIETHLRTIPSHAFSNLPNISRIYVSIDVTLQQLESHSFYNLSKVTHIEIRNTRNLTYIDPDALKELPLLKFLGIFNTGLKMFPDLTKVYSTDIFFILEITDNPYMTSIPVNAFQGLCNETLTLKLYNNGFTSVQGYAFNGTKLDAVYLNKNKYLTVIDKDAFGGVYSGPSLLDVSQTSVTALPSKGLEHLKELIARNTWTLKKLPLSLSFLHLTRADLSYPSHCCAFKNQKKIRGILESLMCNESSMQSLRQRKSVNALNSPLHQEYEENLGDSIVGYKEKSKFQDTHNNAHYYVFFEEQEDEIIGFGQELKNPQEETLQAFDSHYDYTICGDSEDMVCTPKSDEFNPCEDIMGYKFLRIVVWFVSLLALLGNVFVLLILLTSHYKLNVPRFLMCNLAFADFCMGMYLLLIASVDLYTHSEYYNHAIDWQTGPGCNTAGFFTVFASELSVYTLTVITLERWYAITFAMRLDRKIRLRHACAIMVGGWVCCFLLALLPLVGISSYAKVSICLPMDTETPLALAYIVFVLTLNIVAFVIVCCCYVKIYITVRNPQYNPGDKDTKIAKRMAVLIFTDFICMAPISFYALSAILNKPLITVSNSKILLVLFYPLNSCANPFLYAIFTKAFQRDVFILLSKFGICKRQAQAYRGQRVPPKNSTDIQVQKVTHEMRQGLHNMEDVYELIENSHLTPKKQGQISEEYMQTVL
Sequence of Nuclear receptor subfamily 1 group I member 3 (Homo sapiens) (Q14994 whole entry, looked up): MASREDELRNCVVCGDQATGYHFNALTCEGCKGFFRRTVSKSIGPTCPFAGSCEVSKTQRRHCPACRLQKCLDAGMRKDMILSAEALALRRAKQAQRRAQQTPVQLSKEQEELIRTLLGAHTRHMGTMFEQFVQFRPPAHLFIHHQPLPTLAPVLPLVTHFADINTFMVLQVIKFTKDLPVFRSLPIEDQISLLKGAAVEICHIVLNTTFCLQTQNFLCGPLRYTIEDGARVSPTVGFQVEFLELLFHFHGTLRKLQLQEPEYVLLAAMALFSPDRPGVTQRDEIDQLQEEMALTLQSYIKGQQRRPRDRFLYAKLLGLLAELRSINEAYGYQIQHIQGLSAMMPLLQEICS

C[N+]1(CC2COC(c3ccccc3)(c3ccccc3)O2)CCCCC1 (centres undefined)
inactive: activity change, negative = cytotoxicity [1] -0.8% [at 19 µM] | Potency [2] | viability change, negative = cytotoxic [3] 7.36% [at 19 µM] | activity change, negative = inhibition [4] -3.43% [at 23.6 µM] | viability change, negative = cytotoxic [5] 1.16% [at 19 µM] | activity change, negative = cytotoxicity [6] 4.57% [at 19 µM] | activity, negative = inhibition [7] -9.35% [at 19 µM] | activation [8] -2.79% [at 19 µM] | viability change, negative = cytotoxic [9] -2.82% [at 19 µM] | activation [10] 0.389% [at 19 µM] | activity change, negative = cytotoxicity [11] 0.991% [at 15.8 µM] | activation (H2AX phosphorylation) [12] -1.86% [at 31.6 µM]

CC(=O)c1ccccc1[N+](=O)[O-]
inactive: outcome [1] | Potency [2] | Potency [3] | Potency [4] | outcome [5] | outcome [6] | Potency [7] | Potency [8] | outcome [9] | Potency [13] | Potency [10] | Potency [14] | Potency [11] | Potency [12]

COc1cc(C(=O)NCc2ccc(OCCN(C)C)cc2)cc(OC)c1OC
inactive: outcome [1] | Potency [2] | Potency [3] | Potency [4] | outcome [5] | outcome [6] | Potency [7] | Potency [8] | outcome [9] | Potency [14] | Potency [11] | Potency [12]

O=C(O)CC(C(=O)O)S(=O)(=O)O (centres undefined)
inactive: outcome [1] | Potency [15] | Potency [3] | outcome [5] | outcome [6] | Potency [7] | Potency [8] | outcome [9] | Potency [13] | Potency [10] | Potency [14] | Potency [11] | Potency [12]

CCN(CC#N)c1cccc(C)c1
inactive: outcome [1] | Potency [15] | Potency [3] | outcome [5] | outcome [6] | Potency [7] | Potency [8] | outcome [9] | Potency [11] | Potency [12]

Cc1ccc(C(=O)c2ccc(CC(=O)O)n2C)cc1
active: Potency [4] 15.5 µM
inactive: outcome [1] | Potency [2] | Potency [3] | outcome [5] | outcome [6] | Potency [7] | Potency [8] | outcome [9] | Potency [13] | Potency [10] | Potency [14] | Potency [11] | Potency [12]

FB(F)F
active: Potency [13] 45.4 µM
inactive: outcome [1] | Potency [2] | Potency [3] | outcome [5] | outcome [6] | outcome [9] | Potency [10] | Potency [14] | Potency [11] | Potency [12]

CCCCS(=O)(=O)N[C@@H](Cc1ccc(OCCCCC2CCNCC2)cc1)C(=O)O
inactive: outcome [1] | Potency [2] | Potency [3] | Potency [4] | outcome [5] | outcome [6] | outcome [9] | Potency [14] | Potency [11] | Potency [12]

O=S(=O)(O)c1cccc2c(S(=O)(=O)O)cccc12
inactive: outcome [1] | Potency [2] | Potency [3] | outcome [5] | outcome [6] | Potency [7] | Potency [8] | outcome [9] | Potency [13] | Potency [10] | Potency [14] | Potency [11] | Potency [12]

CC(CC=O)CC(C)(C)C (centres undefined)
inactive: outcome [1] | Potency [15] | Potency [3] | outcome [5] | outcome [6] | Potency [7] | Potency [8] | Potency [14] | Potency [11] | Potency [12]

COc1c(N2CCNC(C)C2)c(F)cc2c(=O)c(C(=O)O)cn(C3CC3)c12 (centres undefined)
inactive: outcome [1] | Potency [2] | Potency [3] | Potency [4] | outcome [5] | outcome [6] | Potency [7] | Potency [8] | outcome [9] | Potency [11] | Potency [12]

Nc1ccn([C@@H]2O[C@H](CO)[C@@H](O)[C@@H]2O)c(=O)n1
inactive: outcome [1] | Potency [2] | outcome [16] | outcome [17] | outcome [18] | outcome [19] | outcome [20] | Potency [3] | Potency [4] | outcome [5] | outcome [6] | Potency [8] | Potency [13] | Potency [10] | Potency [11]
active: Potency [12] 20.1 µM

[Ca+2]
inactive: outcome [1] | Potency [2] | Potency [3] | Potency [4] | outcome [5] | outcome [6] | outcome [9] | Potency [14] | Potency [11] | Potency [12]

CN(C)C(=O)Oc1cccc([N+](C)(C)C)c1
inactive: outcome [1] | Potency [2] | outcome [16] | Potency [3] | Potency [4] | outcome [5] | outcome [6] | Potency [7] | Potency [8] | outcome [9] | Potency [14] | Potency [11] | Potency [12]

COc1ccc2cc1Oc1cc3c(cc1OC)CC[N+](C)(C)[C@H]3Cc1ccc(cc1)Oc1c(OC)c(OC)cc3c1[C@@H](C2)[N+](C)(C)CC3
inactive: outcome [1] | Potency [2] | Potency [3] | outcome [5] | outcome [6] | Potency [7] | Potency [8] | outcome [9] | Potency [10] | Potency [14] | Potency [11] | Potency [12]

CCOC(=O)COc1cc(-n2ncc(C(F)(F)F)c(C)c2=O)c(F)cc1Cl
inactive: outcome [1] | Potency [15] | Potency [3] | outcome [5] | outcome [6] | Potency [7] | Potency [8] | Potency [11] | Potency [12]

c1ccc2sc(SN3CCOCC3)nc2c1
inactive: outcome [1] | Potency [15] | Potency [3] | outcome [5] | outcome [6] | Potency [7] | outcome [9] | Potency [13] | Potency [10] | Potency [14] | Potency [11] | Potency [12]

O=C(O)CCCC[P+](c1ccccc1)(c1ccccc1)c1ccccc1
inactive: outcome [1] | Potency [2] | Potency [3] | Potency [4] | outcome [5] | outcome [6] | Potency [7] | Potency [8] | outcome [9] | Potency [14] | Potency [11] | Potency [12]

CC[N+](C)(CC)CCOC(=O)C1c2ccccc2Oc2ccccc21
inactive: outcome [1] | Potency [2] | Potency [3] | outcome [5] | outcome [6] | outcome [9] | Potency [14] | Potency [11] | Potency [12]

Cc1ccc(-c2ccccc2C#N)cc1
inactive: outcome [1] | Potency [15] | Potency [3] | outcome [5] | outcome [6] | Potency [7] | Potency [8] | outcome [9] | Potency [14] | Potency [11] | Potency [12]
